Reference: PubChem BioAssay (NCATS)
Records with an inconclusive call do not appear. Calls of active or inactive are those of the source. Unless noted, the call rests on the fitted dose curve; in most records, active means well fitted curve in the direction sought with a large enough effect; inconclusive means small, poorly fitted or top-dose-only effect, or another doubt; inactive means no such curve, though single readings can be large; an effect the other way counts as inactive or inconclusive.

Columns and labels:
[1] = molecular target: phosphoglycerate mutase (Leishmania major) (UniProt Q4Q090); experiment: qHTS Validation Assay to Find Inhibitors of Phosphoglycerate Mutase (AID 504548);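 further: end-point luminescence from Kinase-GloPlus after the PGAM reaction; series mostly up to about 58 µM; on the % scale 0 is the no-effect control and ±100 the full control effect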
Method in brief: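 L. major PGAM (1.25nM final) was added to substrate buffer and pinned compound, incubated 45 minutes at room temperature, then Kinase-GloPlus added; luminescence read after 10 minutes. Buffer: 100 mM TEA pH 7.6, 5 mM MgCl2, 0.01% Tween-20.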

[2] = molecular target: Ubiquitin carboxyl-terminal hydrolase 1 (Homo sapiens) (UniProt O94782); experiment: Inhibitors of USP1/UAF1: Pilot qHTS (AID 504865);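 further: rhodamine fluorescence freed from ubiquitin-rhodamine substrate followed over time; top concentration of the series differs between compounds; on the % scale 0 is the no-effect control and ±100 the full control effect; nearly all actives have a fitted effect of over 35% in size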
Method in brief: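 1nM USP1/UAF1 + cpd, 15 min RT; start w/ Ub-Rho 150nM final; kinetic FL 480/540 nm, 6 reads q60 s. Buffer 50mM HEPES pH 7.8, 0.5mM EDTA, 1mM TCEP, 0.01% Tween-20, 0.1 mg/ml BSA.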

[3] = qHTS for Inhibitors of ATXN expression: Validation (AID 588378); further: nearly all actives have a fitted effect of over 75% in size; further: potency means the concentration at half of the fitted maximal effect
Method in brief: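 Cells: HEK293-ATXN2-FFLuc, phenol-red free DMEM, 2 h attachment. Compound pin-transfer, 24 h, 37 degrees C, 5% CO2. CellTiter-Fluor 30 min, Ex405/Em525; Bright-Glo 5 min, luminescence 2 s exposure.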

[4] = molecular target: DNA dC->dU-editing enzyme APOBEC-3G (Homo sapiens) (UniProt Q9HC16); experiment: qHTS for inhibitors of Vif-A3G interactions: Validation (AID 588379); further: 0% is about no effect
Method in brief: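 Yellow fluorescence (Ex 488, Em 500-530) of Vif-coexpressing HeLa A3G-eYFP cells, scanned by Acumen cytometer, reports blocked A3G degradation. Cells plated at 700/well overnight at 37 deg C before compound addition, then a further overnight compound incubation at 37 deg C.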

[5] = qHTS for Inhibitors of ATXN expression: Validation of Cytotoxic Assay (AID 588349); further: on the % scale 0 is the no-effect control and ±100 the full control effect
Method in brief: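 Cytotoxicity counter-screen: ATP-based luminescent viability (CellTiter Glo) after 72 hr exposure of HEK293 cells to a compound titration at 37 degrees C.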

[6] = molecular target: Estrogen receptor (Homo sapiens) (UniProt P03372); experiment: qHTS assay for small molecule antagonists of estrogen receptor alpha signaling (AID 588513; active means well fitted curve in the direction sought with a large enough effect in the signal ratio, with a control signal flat, not every such curve was filed as active; the % refers to the signal ratio; further: on the % scale 0 is the no-effect control and ±100 the full control effect)
Method in brief: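 Beta-lactamase reporter, antagonist mode, HEK 293 GripTite cells; 0.5nM E2 stimulus, 18 h, 37 C; CCF4 dye 2 h RT; fluorescence. IC50 and efficacy from Hill fits, normalized to E2 and DMSO.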

[7] = molecular target: Estrogen receptor (Homo sapiens) (UniProt P03372); experiment: qHTS assay for small molecule agonists of estrogen receptor alpha signaling (AID 588514; calls by dose curve;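 further: 0% = vehicle only and 100% = reference agonist; nearly all actives have a fitted effect of over 70% in size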)
Method in brief: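 EC50 and efficacy came from Hill fits of beta-lactamase reporter signal (CCF4 dye, 2 h at room temperature) scaled between DMSO and 20 nM 17-beta-estradiol. Agonist mode: HEK293 ER-alpha-UAS-bla cells in charcoal/dextran-stripped serum medium, 18 h compound exposure at 37 C.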

[8] = molecular target: Glucocorticoid receptor (Homo sapiens) (UniProt P04150); experiment: qHTS assay for small molecule agonists of glucocorticoid receptor signaling (AID 588532; active means well fitted curve in the direction sought with a large enough effect in the signal ratio, with a control signal flat; the % refers to the signal ratio;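 further: 100% = dexamethasone at 0.1 µM and 0% = DMSO only wells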); conditions: HeLa MMTV-bla, beta-lactamase ratio, agonist, 18 h; activation: stronger effect = higher value, percent of dexamethasone control, DMSO zero
Method in brief: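 MMTV-bla HeLa beta-lactamase reporter cells in 1% charcoal/dextran FBS medium, compounds up to 92 uM for 18 h at 37 C, CCF4 readout; normalized to 0.1 uM dexamethasone (100%), EC50 and efficacy from Hill fits.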

[9] = molecular target: Glucocorticoid receptor (Homo sapiens) (UniProt P04150); experiment: qHTS assay for small molecule antagonists of glucocorticoid receptor signaling (AID 588533; active means well fitted inhibition curve with a large enough effect in the signal ratio, with a control signal flat, not every such curve was filed as active; the % refers to the signal ratio; further: on the % scale 0 is the no-effect control and ±100 the full control effect)
Method in brief: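 Antagonist-mode qHTS: compound titrations added to GRE-bla HeLa cells, then dexamethasone 2 nM final; 18 h, 37 C. CCF4 FRET fluorescence normalized to dexamethasone and DMSO; IC50 from Hill fit.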

[10] = qHTS assay for small molecule antagonists of peroxisome proliferator-activated receptor delta signaling (AID 588535; active means well fitted inhibition curve with a large enough effect in the signal ratio, with a control signal flat, not every such curve was filed as active; the % refers to the signal ratio;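 on max response: cells co-treated with a PPAR-delta agonist as stimulator during compound exposure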); conditions: HEK293T PPARd-UAS-bla, beta-lactamase FRET ratio, 18 h; 460 nm channel
Method in brief: (§1)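 Fluorescence from CCF4-loaded GeneBLAzer PPAR-delta-UAS-bla HEK293T cells (2 hrs RT loading) quantified reporter inhibition after an 18 hr, 37 C compound exposure across a titration.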

[11] = molecular target: Peroxisome proliferator-activated receptor delta (Homo sapiens) (UniProt Q03181); experiment: as above
Method in brief: as §1

[12] = molecular target: Peroxisome proliferator-activated receptor gamma (Homo sapiens) (UniProt P37231); experiment: qHTS assay for small molecule agonists of peroxisome proliferator-activated receptor gamma signaling (AID 588536; active means well fitted curve in the direction sought with a large enough effect in the signal ratio, with a control signal flat, not every such curve was filed as active; the % refers to the signal ratio;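 further: 0% = DMSO basal wells and 100% = rosiglitazone at 2 µM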)
Method in brief: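 This is an agonist-mode beta-lactamase reporter assay in HEK293 PPAR-gamma-UAS-bla cells with 1% charcoal/dextran FBS. Compound titrations ran 16 h at 37 C before CCF4 detection. EC50 and efficacy are Hill fits scaled to 2 uM rosiglitazone (100%) and DMSO basal.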

[13] = molecular target: Peroxisome proliferator-activated receptor gamma (Homo sapiens) (UniProt P37231); experiment: qHTS assay for small molecule antagonists of peroxisome proliferator-activated receptor gamma signaling (AID 588537; active means well fitted inhibition curve with a large enough effect in the signal ratio, with a control signal flat, not every such curve was filed as active; the % refers to the signal ratio;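 further: reporter cells co-stimulated with 50 nM rosiglitazone agonist during compound treatment; % of control where 0% means no effect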)
Method in brief: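 Fluorescence at 460 and 530 nm (405 nm excitation) reported beta-lactamase cleavage of CCF4 after 2 h room-temperature loading. HEK293 reporter cells in 1% charcoal/dextran-treated FBS had received compound and rosiglitazone for 16 h.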

[14] = molecular target: Vitamin D3 receptor (Homo sapiens) (UniProt P11473); experiment: qHTS assay for small molecule antagonists of vitamin D receptor signaling (AID 588541; calls by dose curve)
Method in brief: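 VDR-UAS-bla HEK293T cells in 2% charcoal-stripped FBS were stimulated with 1-alpha,25-dihydroxyvitamin D3 (3 nM final) plus compound for 16 h at 37 C. The beta-lactamase CCF4 readout was normalized to 50 nM agonist and DMSO, and Hill fits gave IC50.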

[15] = molecular target: Vitamin D3 receptor (Homo sapiens) (UniProt P11473); experiment: qHTS assay for small molecule agonists of vitamin D receptor signaling (AID 588543; calls by dose curve;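 further: 0% = DMSO basal and 100% = reference agonist control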)
Method in brief: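 β-lactamase reporter, VDR-UAS-bla HEK293T, agonist mode. Cells plated 5 h at 37 °C, compound titration 16 h at 37 °C, CCF4 dye 2 h RT, ratio 460/530 nm. Hill fit → EC50, efficacy vs 50 nM 1α,25-(OH)2D3.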

[16] = qHTS assay for small molecule agonists of retinoid X receptor alpha signaling (AID 588544); conditions: HEK293T RXRa-UAS-bla, beta-lactamase reporter, 18 h; 530 nm emission
[17] = molecular target: Thyroid hormone receptor beta (Homo sapiens) (UniProt P10828); experiment: qHTS assay for small molecule agonists of thyroid hormone receptor beta signaling (AID 588545; calls by dose curve)
Method in brief: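 Agonist-mode beta-lactamase reporter assay, HEK 293 cells, 2% charcoal/dextran FBS; cells plated 4 hrs, compound 18 hrs at 37 C, CCF4 2 hrs RT. Normalized to 10 nM T3 (100%) and DMSO (0%); Hill fit gives EC50, efficacy.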

Chain of Ubiquitin carboxyl-terminal hydrolase 1 (Homo sapiens) (O94782 whole entry, looked up): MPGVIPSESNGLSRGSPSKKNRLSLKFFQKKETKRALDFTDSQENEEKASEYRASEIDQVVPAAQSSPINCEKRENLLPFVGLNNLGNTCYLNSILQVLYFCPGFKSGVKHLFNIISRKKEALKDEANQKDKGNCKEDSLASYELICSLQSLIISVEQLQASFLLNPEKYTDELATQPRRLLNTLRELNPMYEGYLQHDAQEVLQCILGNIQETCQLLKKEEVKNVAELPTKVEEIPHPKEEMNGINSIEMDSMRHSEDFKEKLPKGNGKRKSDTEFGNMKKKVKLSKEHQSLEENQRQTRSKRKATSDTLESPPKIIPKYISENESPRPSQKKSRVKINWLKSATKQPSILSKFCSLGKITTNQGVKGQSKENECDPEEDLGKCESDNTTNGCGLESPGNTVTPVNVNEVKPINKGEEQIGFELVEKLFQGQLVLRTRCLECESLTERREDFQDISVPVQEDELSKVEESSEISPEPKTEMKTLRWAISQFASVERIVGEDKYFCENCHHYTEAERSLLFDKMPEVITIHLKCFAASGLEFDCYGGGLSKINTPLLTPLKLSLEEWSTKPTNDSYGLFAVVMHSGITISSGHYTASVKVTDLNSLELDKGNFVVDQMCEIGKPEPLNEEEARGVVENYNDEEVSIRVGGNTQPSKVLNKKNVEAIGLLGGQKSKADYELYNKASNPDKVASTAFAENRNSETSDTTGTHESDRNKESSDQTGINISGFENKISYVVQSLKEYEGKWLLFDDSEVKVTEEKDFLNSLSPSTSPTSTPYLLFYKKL
Chain of phosphoglycerate mutase (Leishmania major) (Q4Q090 1-553): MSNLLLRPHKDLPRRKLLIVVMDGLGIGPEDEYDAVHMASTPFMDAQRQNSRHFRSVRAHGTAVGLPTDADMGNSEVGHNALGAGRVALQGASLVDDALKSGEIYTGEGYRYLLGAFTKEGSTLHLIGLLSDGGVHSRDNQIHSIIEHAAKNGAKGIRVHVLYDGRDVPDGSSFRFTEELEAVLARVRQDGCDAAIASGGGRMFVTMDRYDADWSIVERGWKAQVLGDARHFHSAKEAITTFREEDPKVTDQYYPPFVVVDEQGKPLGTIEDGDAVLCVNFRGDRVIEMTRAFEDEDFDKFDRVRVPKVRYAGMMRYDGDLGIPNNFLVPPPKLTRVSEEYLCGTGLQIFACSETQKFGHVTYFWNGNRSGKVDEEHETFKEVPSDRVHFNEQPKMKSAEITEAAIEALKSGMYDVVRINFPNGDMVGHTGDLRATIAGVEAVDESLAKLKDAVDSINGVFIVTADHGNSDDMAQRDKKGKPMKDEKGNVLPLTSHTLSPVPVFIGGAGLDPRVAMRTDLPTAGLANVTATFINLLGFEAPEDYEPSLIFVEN
Chain of Vitamin D3 receptor (Homo sapiens) (P11473 whole entry, looked up): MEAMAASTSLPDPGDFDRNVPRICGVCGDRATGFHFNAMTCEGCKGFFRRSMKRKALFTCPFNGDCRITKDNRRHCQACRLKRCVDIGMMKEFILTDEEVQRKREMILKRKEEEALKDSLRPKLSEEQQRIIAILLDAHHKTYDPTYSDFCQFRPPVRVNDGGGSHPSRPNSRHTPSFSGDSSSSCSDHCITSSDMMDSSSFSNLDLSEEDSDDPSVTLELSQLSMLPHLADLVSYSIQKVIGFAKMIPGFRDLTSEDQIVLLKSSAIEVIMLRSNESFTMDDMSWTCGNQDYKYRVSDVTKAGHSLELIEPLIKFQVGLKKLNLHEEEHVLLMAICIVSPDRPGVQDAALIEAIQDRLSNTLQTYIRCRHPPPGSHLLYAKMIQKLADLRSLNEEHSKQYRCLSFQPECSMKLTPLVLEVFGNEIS
Chain of Peroxisome proliferator-activated receptor gamma (Homo sapiens) (P37231 whole entry, looked up): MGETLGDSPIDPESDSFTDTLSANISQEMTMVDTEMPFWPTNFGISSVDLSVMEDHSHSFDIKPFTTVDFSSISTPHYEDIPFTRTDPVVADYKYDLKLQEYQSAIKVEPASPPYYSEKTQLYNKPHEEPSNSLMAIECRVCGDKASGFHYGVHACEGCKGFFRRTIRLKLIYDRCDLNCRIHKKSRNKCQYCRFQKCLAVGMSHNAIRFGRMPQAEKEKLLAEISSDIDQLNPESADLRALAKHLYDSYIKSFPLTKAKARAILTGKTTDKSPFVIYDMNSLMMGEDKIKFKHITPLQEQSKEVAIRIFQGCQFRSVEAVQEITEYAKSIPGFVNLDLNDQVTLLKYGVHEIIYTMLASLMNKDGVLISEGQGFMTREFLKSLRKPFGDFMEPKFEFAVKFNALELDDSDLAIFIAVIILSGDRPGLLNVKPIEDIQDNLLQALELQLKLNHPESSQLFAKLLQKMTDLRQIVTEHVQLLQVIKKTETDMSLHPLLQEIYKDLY
Chain of DNA dC->dU-editing enzyme APOBEC-3G (Homo sapiens) (Q9HC16 whole entry, looked up): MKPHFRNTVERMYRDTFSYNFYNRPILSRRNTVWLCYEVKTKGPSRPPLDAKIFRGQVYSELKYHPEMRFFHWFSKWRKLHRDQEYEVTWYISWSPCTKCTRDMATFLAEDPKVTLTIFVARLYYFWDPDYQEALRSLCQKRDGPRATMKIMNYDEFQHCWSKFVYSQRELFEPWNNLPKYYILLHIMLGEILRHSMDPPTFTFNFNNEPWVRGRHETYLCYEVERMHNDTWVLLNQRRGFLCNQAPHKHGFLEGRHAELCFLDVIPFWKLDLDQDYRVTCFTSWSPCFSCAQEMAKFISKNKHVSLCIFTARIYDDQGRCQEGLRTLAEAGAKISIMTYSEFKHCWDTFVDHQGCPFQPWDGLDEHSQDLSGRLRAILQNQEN
Chain of Glucocorticoid receptor (Homo sapiens) (P04150 whole entry, looked up): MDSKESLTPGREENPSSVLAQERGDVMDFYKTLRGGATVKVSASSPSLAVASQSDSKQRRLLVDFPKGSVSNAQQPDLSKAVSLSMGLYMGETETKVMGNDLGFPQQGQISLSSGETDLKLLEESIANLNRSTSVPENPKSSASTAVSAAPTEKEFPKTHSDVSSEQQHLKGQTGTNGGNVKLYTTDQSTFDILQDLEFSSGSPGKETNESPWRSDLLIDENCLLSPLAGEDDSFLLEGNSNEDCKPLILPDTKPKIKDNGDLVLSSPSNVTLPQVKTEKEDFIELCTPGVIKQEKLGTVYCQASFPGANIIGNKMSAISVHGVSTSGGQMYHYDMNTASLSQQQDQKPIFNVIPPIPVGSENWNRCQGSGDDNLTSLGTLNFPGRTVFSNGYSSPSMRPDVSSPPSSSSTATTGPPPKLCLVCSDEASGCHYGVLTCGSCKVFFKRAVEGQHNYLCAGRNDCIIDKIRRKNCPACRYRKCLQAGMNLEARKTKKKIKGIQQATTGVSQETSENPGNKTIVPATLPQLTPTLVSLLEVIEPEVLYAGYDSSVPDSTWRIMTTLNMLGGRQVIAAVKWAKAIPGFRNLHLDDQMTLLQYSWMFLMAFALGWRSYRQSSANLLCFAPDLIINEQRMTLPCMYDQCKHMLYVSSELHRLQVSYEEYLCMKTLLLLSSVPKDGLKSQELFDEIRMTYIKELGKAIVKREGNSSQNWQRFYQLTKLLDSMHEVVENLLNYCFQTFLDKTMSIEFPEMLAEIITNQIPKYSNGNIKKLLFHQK
Chain of Estrogen receptor (Homo sapiens) (P03372 whole entry, looked up): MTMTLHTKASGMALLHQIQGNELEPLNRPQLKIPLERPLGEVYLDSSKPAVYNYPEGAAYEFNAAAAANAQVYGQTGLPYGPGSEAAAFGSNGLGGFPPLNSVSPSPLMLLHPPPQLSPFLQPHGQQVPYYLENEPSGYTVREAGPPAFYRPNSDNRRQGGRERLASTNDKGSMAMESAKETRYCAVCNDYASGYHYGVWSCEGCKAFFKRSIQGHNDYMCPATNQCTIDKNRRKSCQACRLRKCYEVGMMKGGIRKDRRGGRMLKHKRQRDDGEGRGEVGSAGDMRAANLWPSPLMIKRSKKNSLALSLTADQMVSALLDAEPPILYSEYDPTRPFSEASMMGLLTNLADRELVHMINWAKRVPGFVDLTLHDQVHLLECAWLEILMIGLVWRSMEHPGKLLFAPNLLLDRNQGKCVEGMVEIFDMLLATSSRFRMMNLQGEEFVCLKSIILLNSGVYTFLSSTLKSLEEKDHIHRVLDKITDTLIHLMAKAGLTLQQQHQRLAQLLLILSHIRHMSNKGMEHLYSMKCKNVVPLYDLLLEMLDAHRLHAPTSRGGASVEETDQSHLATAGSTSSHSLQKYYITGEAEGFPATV
Chain of Thyroid hormone receptor beta (Homo sapiens) (P10828 whole entry, looked up): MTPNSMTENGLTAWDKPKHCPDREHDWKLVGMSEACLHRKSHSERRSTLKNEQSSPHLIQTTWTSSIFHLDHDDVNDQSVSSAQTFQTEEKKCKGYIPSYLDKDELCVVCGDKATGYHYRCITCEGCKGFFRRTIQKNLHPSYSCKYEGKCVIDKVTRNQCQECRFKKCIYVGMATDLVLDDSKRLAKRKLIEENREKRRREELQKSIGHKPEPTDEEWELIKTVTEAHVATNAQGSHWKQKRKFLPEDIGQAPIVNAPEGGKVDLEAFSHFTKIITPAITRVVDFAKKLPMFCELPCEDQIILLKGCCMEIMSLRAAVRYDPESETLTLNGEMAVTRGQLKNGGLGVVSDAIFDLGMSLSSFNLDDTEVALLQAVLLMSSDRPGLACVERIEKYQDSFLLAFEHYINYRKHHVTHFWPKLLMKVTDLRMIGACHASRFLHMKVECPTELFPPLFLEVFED
Chain of Peroxisome proliferator-activated receptor delta (Homo sapiens) (Q03181 whole entry, looked up): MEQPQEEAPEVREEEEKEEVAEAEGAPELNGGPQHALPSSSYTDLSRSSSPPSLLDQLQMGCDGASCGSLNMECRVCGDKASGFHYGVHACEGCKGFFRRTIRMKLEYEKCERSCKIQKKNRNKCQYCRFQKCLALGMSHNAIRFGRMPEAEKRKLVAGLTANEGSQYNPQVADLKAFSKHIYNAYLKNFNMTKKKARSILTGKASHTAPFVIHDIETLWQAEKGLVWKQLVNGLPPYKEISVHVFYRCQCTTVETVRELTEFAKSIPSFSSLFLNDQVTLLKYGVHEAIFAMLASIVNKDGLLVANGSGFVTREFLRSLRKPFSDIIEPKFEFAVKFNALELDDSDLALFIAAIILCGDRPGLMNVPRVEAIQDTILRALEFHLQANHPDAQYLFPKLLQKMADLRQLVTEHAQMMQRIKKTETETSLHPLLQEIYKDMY

FC(F)(F)c1ccccc1-n1ccnc1
inactive: outcome [1] | Potency [2] | Potency [3] | outcome [4]

Cc1ccc(S(=O)(=O)NC(=O)NN2CCCCCC2)cc1
-3.25%: max response [16]
inactive: outcome [1] | Potency [5] | Potency [3] | outcome [6] | Potency [7] | activation [8] -1.16% | Potency [9] | outcome [11] | outcome [12] | outcome [13] | outcome [14] | outcome [15] | Potency [17]
47.3%: max response [10]

CC(N=C(NC#N)Nc1ccncc1)C(C)(C)C (configuration not stated)
inactive: Potency [2] | Potency [3]

COC(=O)C1=C(C)NC(C)=C(C(=O)OCCN(C)Cc2ccccc2)C1c1cccc([N+](=O)[O-])c1 (configuration not stated)
inactive: outcome [1]
active: Potency [3] 35.5 µM

CN1CCN(CC(=O)N2c3ccccc3C(=O)Nc3cccnc32)CC1
inactive: outcome [1] | Potency [2] | Potency [3] | outcome [4]
